In the library only some 11% were active in any assay of this set; here they are far more common.
G9a block – qHTS Assay for Inhibitors of Histone Lysine Methyltransferase G9a. Histone-lysine N-methyltransferase EHMT2 (Homo sapiens), Q96KQ7. Potency, µM (titrated, usually from 102 µM), for inactives: at the highest dose activity, negative = inhibition, actives largely listed as inhibitors. actives 8.8% (n = 350,000). G9a H3K9 monomethylation, AlphaScreen, 2 h; also: % is scaled to controls: 0 for no effect and ±100 for the full control effect; nearly all actives have a fitted effect of over 75% in size
Target sequence (Q96KQ7 913-1193 limits assumed): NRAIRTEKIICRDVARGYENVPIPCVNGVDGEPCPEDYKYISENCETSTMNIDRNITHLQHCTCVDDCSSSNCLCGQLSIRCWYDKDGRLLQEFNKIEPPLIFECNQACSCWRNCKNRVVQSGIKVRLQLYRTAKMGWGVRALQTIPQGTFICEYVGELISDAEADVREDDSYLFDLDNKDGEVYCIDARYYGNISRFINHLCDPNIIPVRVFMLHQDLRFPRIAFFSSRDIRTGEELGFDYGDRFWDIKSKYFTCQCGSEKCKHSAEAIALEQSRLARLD
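G9a (20 nM) was preincubated 15 min with compound, then reacted 2 h at room temperature with 500 nM biotin-H3K9 peptide and 20 µM SAM. Monomethyl-H3K9 detected by AlphaScreen using anti-H3K9me1 antibody.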
PLK1 PBD block – qHTS for Inhibitors of PLK1-PDB (polo-like kinase 1 - polo-box domain): Primary Screen | Serine/threonine-protein kinase PLK1 (Homo sapiens), P53350 | Plk1 PBD binding of FITC phosphopeptide, fluorescence polarization | Potency, µM, for the others: max response, negative = inhibition, most hits filed as inhibitors | actives 2.8% (n = 360,000); also: series mostly up to about 57 µM; % is scaled to controls: 0 for no effect and ±100 for the full control effect; nearly all actives have a fitted effect of over 65% in size
JMJD2A Tudor inh – qHTS Assay for Inhibitors of JMJD2A-Tudor Domain; Lysine-specific demethylase 4A (Homo sapiens), O75164; AlphaScreen JMJD2A-Tudor / H3K4me3 peptide binding; Potency, µM (top dose mostly 114 µM), for inactives: at the top dose activity change, negative = inhibition, actives largely listed as inhibitors; actives 4.4% (n = 390,000); AID 504339, 2011; also: % is scaled to controls: 0 for no effect and ±100 for the full control effect; nearly all actives have a fitted effect of over 50% in size
HP1b binding inh – HTS for Inhibitors of HP1-beta Chromodomain Interactions with Methylated Histone Tails | Chromobox protein homolog 1 (Homo sapiens), P83916 | AlphaScreen HP1-beta / biotin-H3K9me3 peptide binding | Potency, µM (highest dose often 114 µM), for the others: at the highest dose activity change, negative = inhibition, actives largely listed as inhibitors | actives 0.56% (n = 390,000) | AID 540317, 2011; also: nearly all actives have a fitted effect of over 70% in size
Target sequence (P83916 whole entry, looked up): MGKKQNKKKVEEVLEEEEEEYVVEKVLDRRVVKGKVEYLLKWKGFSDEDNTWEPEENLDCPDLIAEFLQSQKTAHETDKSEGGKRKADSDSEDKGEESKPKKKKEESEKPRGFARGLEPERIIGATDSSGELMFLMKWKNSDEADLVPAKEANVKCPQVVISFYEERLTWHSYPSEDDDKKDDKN
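AlphaScreen: HP1-beta (50 nM) preformed 30 min with biotin-H3(1-18)K9me3 peptide (50 nM) in PBS pH 7.4, 0.01% Tween-20. Compound added for 30 min at RT, then streptavidin donor/nickel chelate acceptor beads (10 ug/mL) for 30 min.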
BAZ2B block – qHTS Assay for Inhibitors of BAZ2B | actives 4.4% (n = 360,000) | AlphaScreen BAZ2B-H3K14Ac peptide displacement | Potency, µM (highest dose often 114 µM), without a hit: at the highest dose activity change, negative = inhibition, hits mostly inhibitors | Bromodomain adjacent to zinc finger domain protein 2B (Homo sapiens), Q9UIF8; also: % is scaled to controls: 0 for no effect and ±100 for the full control effect; nearly all actives have a fitted effect of over 60% in size
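BAZ2B 50 nM plus b-H3(5-23)K14Ac 50 nM, PBS pH 7.4/0.01% Tween-20, 30 min RT; compound added (max 110 uM), 30 min RT; streptavidin donor/Ni-chelate acceptor beads 10 ug/mL final, 20 min dark; AlphaScreen read.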
VDR inh – Inhibitors of the vitamin D receptor (VDR): qHTS; VDR-SRC2-3 peptide fluorescence polarization, 2 h; Potency, µM, without a hit: max response, negative = inhibition, hits mostly inhibitors; actives 0.93% (n = 400,000); AID 504847, 2011; also: % is scaled to controls: 0 for no effect and ±100 for the full control effect
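VDR–SRC2-3 interaction, FP format. Cmpds 23 nl via pintool, brief spin, 2 h ambient incubation.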
The depositor's hits bear a star; ? = inconclusive; . = no result shown; [ ] = another dose, or the depositor's remark. Calls follow the shape of the dose curve; as a rule, active = well fitted curve in the direction sought with a large enough effect; inconclusive = small, poorly fitted or top-dose-only effect, or another doubt; inactive = no such curve, though single readings can be large; an effect the other way counts as inactive or inconclusive. Potency is read from the fitted curve at half-maximal effect.

SMILES	G9a block	PLK1 PBD block	JMJD2A Tudor inh	HP1b binding inh	BAZ2B block	VDR inh
COc1ccc(OCCCC(=O)Nc2nc(-c3ccccn3)cs2)cc1	?	26.7µM*	-33.1%	-12.7%	50.1µM*	-7.7%
O=C1CC(c2nnc(Cc3ccc(F)cc3Cl)o2)CN1c1ccccc1 (configuration not stated)	-21.5%[59 µM]	.	-17.1%	15.3%	-11.5%	3.9%
Cc1cc(C)n(CC(=O)Nc2ccccc2)n1	4.7%[0.0925 µM]	21.2µM*	?	?	6.6%	0.2%
Cc1cccc(NC(=O)CSc2nnc(-c3ccco3)c(-c3ccco3)n2)c1C	21.6%[0.501 µM]	15µM*	50.1µM*	?	35.5µM*	?
O=C(Nc1ccc(N2CCOCC2)c(F)c1)c1cccs1	.	-0.7%	-18.6%	28.0%	-2.6%	6.3%
CCOc1ccc(Nc2nc(C)c(NC(=O)c3cccc(F)c3)c(Nc3ccc(OCC)cc3)n2)cc1	20µM*	.	?	39.1%	2.6%	-5.6%
COc1ccc(/C=C2\SC(=S)N(CCC(=O)Nc3cccc(O)c3)C2=O)cc1	.	-7.7%	-16.0%	9.0%	0.7%	-4.1%
Cc1ccc(C(c2nnnn2C2CCCC2)N2c3ccccc3CC2C)cc1 (configuration not stated)	70.8µM*	-0.4%	-17.5%	25.6%	-10.5%	-9.1%
CN(CC(=O)NCc1ccncc1)S(=O)(=O)c1ccc(Cl)cc1	5.2%	1.7%	-3.4%	28.4%	-2.7%	-13.1%
COC(=O)CCCC[C@@H]1SC[C@@H]2NC(=O)N[C@@H]21	.	.	.	.	.	2.3%
CCOC(=O)C1CCCN(C(=O)CCc2nnc(-c3ccc(C(C)=O)s3)o2)C1 (configuration not stated)	35.5µM*	-20.8%	-15.1%	46.4%	20.8%[57.1 µM]	-18.7%
Cc1cc(-c2csc(NCc3ccccc3)n2)c(C)n1C	8.91µM*	-12.5%	44.7µM*	-14.7%	39.8µM*	50.5%
COc1ccccc1NS(=O)(=O)c1cc(NC(=O)c2ccncc2)ccc1N1CCOCC1	?	13.4µM*	-31.8%	?	5.6%	-28.3%
O=C(c1cnccn1)N1CCC2(CCCN(c3ccc(-c4ccccc4)cc3)C2)CC1	-0.9%[12.7 µM]	.	.	.	.	?
CCOC(=O)c1c(NC(=O)c2ccccc2Br)sc2c1CCc1ccccc1-2	1.41µM*	6.7µM*	-13.3%	-4.3%	8.7%	79.4µM*
O=C(Nc1cc(C(F)(F)F)ccc1Cl)c1cnn(-c2ccccc2)c1-n1cccc1	-2.4%[59 µM]	.	13.4%	47.0%	5.4%	12.9%
CCCCCCCCCCCCCCCCOCC(COP(=O)([O-])OCC[N+](C)(C)C)OC (configuration not stated)	26.1%[59 µM]	.	.	.	.	-1.4%
CC(Oc1ccc(Br)cc1)C(=O)NCC(C)(C)N1CCOCC1 (configuration not stated)	-5.8%	-6.8%	-8.8%	27.9%	-8.3%	-4.6%
CCOC(=O)c1ccc2c(c1)nc(SC/C(O)=C(\C#N)c1nc3ccccc3[nH]1)n2CC	50.1µM*	-7.1%	-29.0%	27.6%	-2.4%	-0.7%
CCc1nnc(NC(=O)CSc2nnc(COc3ccccc3C)o2)s1	50.1µM*	-16.5%	-7.6%[57.1 µM]	56.4%	-0.3%	11.3%
CCCCc1ccc(NC(=O)Cn2cnc3c(oc4ccccc43)c2=O)cc1	-35.1%[59 µM]	.	?	-0.1%	?	14.2%
Cc1cccc(Nc2nnc(SCC3CCCCO3)s2)c1 (configuration not stated)	10µM*	-4.5%	-2.7%	23.7%	-7.6%	-15.0%
Oc1cccc(C=NCc2ccccc2)c1O	?	-17.6%	-25.2%	-13.9%	?	?
CCOC(=O)c1c(C)oc2c1c(C(c1cccnc1)N1CCCCC1)c(O)c1ccccc12 (configuration not stated)	?	11.9µM*	?	-6.0%	?	-16.8%
CC(C)N(C)c1ncnc2c1ncn2[C@H]1CN(Cc2ccc(Cl)cc2)C[C@@H](CO)O1	.	2.1%	.	.	.	.
SMILES	G9a block	PLK1 PBD block	JMJD2A Tudor inh	HP1b binding inh	BAZ2B block	VDR inh
OC(CNCc1ccc(Cl)cc1)COc1ccccc1 (configuration not stated)	-46.1%	-6.0%	20µM*	?	56.2µM*	12.6%
CC(=O)Nc1ccc(Sc2ccc([N+](=O)[O-])o2)cc1	.	21.2µM*	-30.3%	-23.6%	.	?
COc1ccc(F)cc1S(=O)(=O)NCCc1c(C)[nH]c2c(Cl)cccc12	-0.7%[59 µM]	.	-32.6%	6.8%	?	-1.3%
COc1cccc(Cn2c(=O)n(Cc3ccccc3)c(=O)c3c2c2cc(OC)ccc2n3C)c1	-0.9%[59 µM]	.	7.9%	25.8%	-5.1%	10.0%
Cc1sc2ncn(CC(=O)N3CCC(C(N)=O)CC3)c(=O)c2c1S(=O)(=O)N1CC(C)CC(C)C1 (configuration not stated)	-0.6%	-5.3%	100µM*	-95.2%	3.3%	2.3%
O=C(Cn1nc(Cl)nc1Cl)c1ccc2c(c1)OCCO2	?	11.9µM*	-15.7%	45.1%	-1.3%	0.9%
O=C(CSc1nnc(-c2ccccn2)n1-c1ccc(Cl)cc1)Nc1ccc2c(c1)OCO2	14.1µM*	-4.5%	-25.9%	40.1%	?	13.5%
CSc1nnc(C(C)(C)C)c(=O)n1/N=C/c1c(O)ccc2ccccc12	?	-3.9%	-9.2%	0.0%	-14.3%	1.3%
O=C(NCC1CCCO1)c1ccc(Cl)c(S(=O)(=O)N2CCCCC2)c1 (configuration not stated)	20.8%	-6.7%	-9.7%	14.2%	-0.2%	10.1%
C#CCOCCOCCOCCNc1nc(N2CCN(C(=O)[C@H](Cc3cc4ccccc4[nH]3)n3cc([C@@H](N)C(C)CC)nn3)CC2)nc(N2CCN(C(=O)[C@H](CCCCN)n3cc([C@@H](N)CO)nn3)CC2)n1 (some centres not stated)	14.0%[12.7 µM]	.	.	.	25.1µM*	.
CCOC(=O)CCc1cc(F)c(S(=O)(=O)N2CCN(S(=O)(=O)c3ccc4c(c3)OCCO4)CC2)cc1F	.	.	-15.1%	.	.	.
COc1ccc(C(=O)NCCSC2CCCCC2)cc1	-10.5%[59 µM]	-13.9%	-7.3%	28.8%	-10.9%	-12.0%
N#Cc1c(NC(=O)CSc2ccccn2)oc(-c2ccccc2)c1-c1ccccc1	-39.5%[59 µM]	-8.1%	-30.2%	22.5%	?	20.9%
O=C(CC1SC(N2CCOCC2)=NC1=O)Nc1ccc(F)cc1 (configuration not stated)	.	-7.9%	-11.1%	8.4%	.	-3.5%
CC(C(=O)Nc1ccccc1-c1ccccc1)N(C)Cc1nc2ccccc2c(=O)[nH]1 (configuration not stated)	12.0%	6.7µM*	-31.6%[11.4 µM]	?	-8.9%	?
C=CCc1cccc(OC)c1OCCOCCNCCO	11.2µM*	-0.2%	5.62µM*	-28.1%	56.2µM*	-9.0%
